Experimental data taken from the supplement of paper PMC6555819.

Columns and labels:
Assay in all cases: PBM binding z-score (relative to random genomic background probes); higher = stronger binding; sequences stand for … in GC…GCGATTGACAGCGTAGAATGAAGG
[1] = tested on: FXR:RXRa (NR concentration 270 nM, RXRa partner concentration 90 nM)
Summary of the method: (§1)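 Random background probes are the reference for binding z-scores. These scores derive from regression-normalized fluorescence on custom Agilent 4×180K protein-binding microarrays incubated 1 h with ligand-free nuclear receptor dimers. Binding was detected with antibodies against each partner (one per run).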

[2] = tested on: LXRa:RXRa (NR concentration 270 nM, RXRa partner concentration 90 nM)
Summary of the method: as §1

[3] = tested on: LXRa homodimer (NR concentration 270 nM)
Summary of the method: as §1

[4] = tested on: LXRb:RXRa (NR concentration 270 nM, RXRa partner concentration 90 nM)
Summary of the method: as §1

[5] = tested on: LXRb homodimer (NR concentration 270 nM)
Summary of the method: as §1

[6] = tested on: PPARa:RXRa (NR concentration 270 nM, RXRa partner concentration 90 nM)
Summary of the method: as §1

[7] = tested on: PPARg:RXRa (NR concentration 180 nM, RXRa partner concentration 90 nM)
Summary of the method: as §1

[8] = tested on: PPARg:RXRa 270nM:90nM, anti-RXR (NR concentration 270 nM, RXRa partner concentration 90 nM)
Summary of the method: as §1

[9] = tested on: PPARg:RXRa 30nM:10nM, anti-RXR (NR concentration 30 nM, RXRa partner concentration 10 nM)
Summary of the method: as §1

[10] = tested on: PPARg:RXRa 90nM:30nM, anti-RXR (NR concentration 90 nM, RXRa partner concentration 30 nM)
Summary of the method: as §1

[11] = tested on: PPARg:RXRa DBDmut IVT, anti-RXR (DBD mutation: RXRa K156A/R161A, NR concentration 270 nM, RXRa partner concentration 90 nM)
Summary of the method: as §1

[12] = tested on: PPARg:RXRa IVT, anti-PPARg (NR concentration 270 nM, RXRa partner concentration 90 nM)
Summary of the method: as §1

[13] = tested on: PPARg DBDmut IVT, anti-PPARg (DBD mutation: PPARg1 K132A/R137A, NR concentration 270 nM)
Summary of the method: as §1

[14] = tested on: PPARg homodimer (NR concentration 180 nM)
Summary of the method: as §1

[15] = tested on: PXR:RXRa (NR concentration 270 nM, RXRa partner concentration 90 nM)
Summary of the method: as §1

[16] = tested on: PXR homodimer (NR concentration 270 nM)
Summary of the method: as §1

[17] = tested on: RARa:RXR (NR concentration 270 nM, RXRa partner concentration 90 nM)
Summary of the method: as §1

[18] = tested on: RARa homodimer (NR concentration 270 nM)
Summary of the method: as §1

[19] = tested on: RARb:RXRa (NR concentration 270 nM, RXRa partner concentration 90 nM)
Summary of the method: as §1

Sequence	PBM binding z-score [1]	PBM binding z-score [2]	PBM binding z-score [3]	PBM binding z-score [4]	PBM binding z-score [5]	PBM binding z-score [6]	PBM binding z-score [7]	PBM binding z-score [8]	PBM binding z-score [9]	PBM binding z-score [10]	PBM binding z-score [11]	PBM binding z-score [12]	PBM binding z-score [13]	PBM binding z-score [14]	PBM binding z-score [15]	PBM binding z-score [16]	PBM binding z-score [17]	PBM binding z-score [18]	PBM binding z-score [19]
CGCACTAGGTCAAAGGACAGTGAAAGGCGACGTA	4.07	2.88	0.082	1.83	-0.151	5.48	10.1	8.55	8.13	8.98	7.3	8.16	0.801	0.993	1.27	0.0363	2.25	0.165	3.84
CGAACTAGGACACCAGGACAGTGAAGAGGTTGGA	-0.0401	-0.43	-0.083	-0.854	-0.923	0.865	2.08	1.33	0.527	0.812	6.02	5.32	-0.0745	0.381	-0.661	-0.233	-0.0962	0.279	0.552
ATATGTAGGTTAGGGTTATTCAGAAAGTAGGGAA	2.3	2.27	0.961	2.84	1.66	4.11	5.61	5.21	3.18	4.8	6.88	6.54	2.32	2.77	2.33	1.31	2.55	1.94	1.57
CGAACTAAGTCAAAGGACAGTGAAAGGCGACGTA	-0.166	-0.175	-0.153	-0.345	-0.704	1.52	2.74	4.16	1.7	3.85	0.998	1.31	0.266	0.434	-0.186	-0.123	0.156	0.0596	1.29
CGAACTAGGTCACCAGGACAGTGCAGAGGTTGGA	4.04	2.7	0.199	1.76	-0.667	5.21	8.59	6.83	4.82	6.44	8.28	8.75	0.713	2.02	1.73	0.15	2.58	0.578	4.14
CGAACTAGGTCACCAGGACGGTGAAGAGGTTGGA	3.75	2.3	-0.206	1.19	-0.86	5.23	8.37	6.93	4.31	6.43	7.98	8.73	2.21	2.07	1.18	-0.299	2.21	-0.518	4.26
ATATGTAGGTTAGGGTCATCCAGAAAGTAGGGAA	5.11	4.21	1.16	4.31	1.44	5.62	8.03	6.66	4.94	6.67	6.49	6.96	3.77	6.33	4.46	1.88	5.12	2.64	3.55
CGAACTAGGTCACCAGGACACTGAAGAGGTTGGA	3.92	2.61	0.155	1.95	-0.211	5.31	8.46	7.07	4.81	6.92	8.03	8.93	1.04	1.58	2.02	0.353	2.73	0.625	4.22
CGAACTGGGTCACCAGGACAGTGAAGAGGTTGGA	3.32	1.63	-0.247	1.24	-0.906	4.99	8.62	6.73	4.52	6.31	7.66	8.73	1.6	1.47	1.55	-0.358	2.52	-0.049	3.73
CGAACTAGGTCACCAGGACTGTGAAGAGGTTGGA	4.32	2.55	-0.155	1.59	-0.403	5.08	8.54	6.81	4.45	6.79	8.46	8.71	1.86	3.94	1.55	-0.354	2.79	0.25	4.27
CGAACTAGGTAACCAGGACAGTGAAGAGGTTGGA	-0.0198	-0.368	-0.222	-0.525	-0.784	1.66	2.32	2	0.303	0.958	6.32	5.77	-0.0996	0.22	-0.312	0.0727	-0.0151	-0.648	0.0285
CGAACTAGGTCACCAGGACAGTGAAGAGGTTGGA	3.86	2.39	-0.071	1.65	-0.543	5.04	8.82	7	4.54	6.65	8.47	8.79	4.55	2.24	1.37	0.0754	2.76	0.232	4.14
CGAACTAGGTCACCAGGACAGGGAAGAGGTTGGA	4.04	2.49	-0.0204	1.64	-0.262	5.11	8.73	6.89	4.68	6.72	8.23	8.76	5.57	4.22	1.22	0.127	2.58	0.696	4.13
ATATGGAGGTTAGGGTCATTCAGAAAGTAGGGAA	5.28	4.25	1.34	4.8	2.02	5.63	5.01	4.47	1.89	3.76	2.21	3.8	1.73	2.92	4.32	2.35	4.55	2.05	3.93
CGAACTAGGTCAAAGGACAGTAAAAGGCGACGTA	4.06	2.48	0.208	2.04	-0.428	5.67	9.93	8.18	7.65	8.57	8.07	8.42	0.249	1.7	1.14	0.0773	2.09	0.769	4.06
